Experimental findings from paper PMC3795721, “Screening for Protein-DNA Interactions by Automatable DNA-Protein Interaction ELISA” are described below.

The test concerns the target AT4G31550 (Arabidopsis thaliana, UniProt Q9SV15 228-325). As to the kind of experiment: DPI-ELISA; DPI-ELISA, streptavidin 384-well plate, 1-2 pmol biotinylated dsDNA per well, crude native E. coli extract, anti-His detection; buffer as in Brand et al. [46],; high values mean tight binding. The settings on record: tags: C-terminal His (pET-DEST42); label: 5' biotin on forward strand; dsDNA, one strand shown.

AT4G31550, sequence (Q9SV15 228-325): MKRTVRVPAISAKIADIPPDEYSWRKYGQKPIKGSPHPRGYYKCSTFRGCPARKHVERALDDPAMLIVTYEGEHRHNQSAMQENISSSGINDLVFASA

The sequence AAAAAACCTACGATGGTTCTGATCTTAAAA yielded a binding signal of 0.655 ± 0.12 absorbance. Under AAAAAATTTGCGCTTCATCCTGCCCCAAAA stands 0.715 ± 0.106 absorbance; under AAAAAATGATGTTGGCGCATTTAAACAAAA, 0.53 ± 0.127 absorbance.

AAAAAATTCTTACTTTTGTCTTTACTAAAA: the binding signal came to 0.79 ± 0.156 absorbance.

Turning to AAAAAACCCATCCTTCGTTCCATCGTAAAA, the binding signal is 0.76 ± 0.141 absorbance. The sequence AAAAAAACCCTGTGTCGGCCGATAAAAAA yielded a binding signal of 0.58 ± 0.099 absorbance. Under AAAAAAGGCGGTCGTAGTTGTGGGAGAAAA stands 1.14 ± 0.0849 absorbance. Next, AAAAAAGCCCCTTGCGCCTCTCTACCAAAA: 0.62 ± 0.0424 absorbance; AAAAAACCCCAGATTTCCAGCAGTTCAAAA: 0.945 ± 0.629 absorbance. Under AAAAAATCTAGGGGTACCTATTTGGCAAAA stands 0.675 ± 0.12 absorbance.

As for AAAAAATCGGGGATCCGGGCGGTTGCAAAA, the binding signal was 0.665 ± 0.12 absorbance.

Turning to AAAAAAACTCACGGCGTCACTATGGTAAAA, the binding signal stood at 0.585 ± 0.12 absorbance. Next, AAAAAACACTCACACCTATACGGCTCAAAA: 0.665 ± 0.233 absorbance; AAAAAATGCCCTTTTTATCTTTATGTAAAA: 0.65 ± 0.0707 absorbance; AAAAAAGCTCATGGCCCTGAGGATCTAAAA: 0.73 ± 0.113 absorbance.

The sequence AAAAAACCGCTTACATTGCGTTGTCGAAAA gave a binding signal of 0.605 ± 0.0495 absorbance. Under AAAAAAACTCAACTAGTGAACCACCAAAA stands 0.625 ± 0.0636 absorbance. Under AAAAAAGTATAACGTGTTGTTGACCGAAAA stands 3.455 ± 0.0212 absorbance; under AAAAAAGACACTCTAATTCCGTAGGCAAAA, 0.405 ± 0.0495 absorbance. Turning to AAAAAATGGTCGATCCGCATGCAGTTAAAA, the binding signal amounted to 0.52 ± 0.099 absorbance.

In the case of AAAAAAATCCCACTTCATTCTAAAAA, the binding signal came to 0.6 ± 0.0707 absorbance.

In turn, AAAAAATCACAATACCTTCTCGTCATAAAA showed a binding signal of 0.58 ± 0.113 absorbance. Next, AAAAAAGCGGTAGATGCGCAACTGTGAAAA: 0.6 ± 0.127 absorbance; AAAAAACCAACTCTCTTTCGGACTATAAAA: 0.67 ± 0.156 absorbance. The sequence AAAAAAGTCCATAAACTAAATTGGATAAAA returned a binding signal of 0.525 ± 0.0495 absorbance.

In turn, AAAAAATTCGTTTTTCGTCTTTCATTAAAA showed a binding signal of 0.7 ± 0.156 absorbance. Sequence AAAAAAATCTCACTCCTGGTCCCCATAAAA registered a binding signal of 0.56 ± 0.099 absorbance. As to AAAAAATGCTATCCGTGTCTATGCCAAAAA, the binding signal was determined as 0.54 ± 0.0707 absorbance. Under AAAAAAGCATATCTTCAGAACTTGCCAAAA stands 0.625 ± 0.0778 absorbance; under AAAAAATGTTTTTTAGAGGTGTGCAAAAAA, 0.57 ± 0.0849 absorbance. For AAAAAATGCCGAGACCCCATGCCGGCAAAA, the binding signal came out at 0.51 ± 0.099 absorbance.

The sequence AAAAAATGTCCATCTTGCGTCTGTATAAAA gave a binding signal of 0.79 ± 0.212 absorbance.

In turn, AAAAAAATTCATGCTATTTAACCTTAAAAA registered a binding signal of 0.745 ± 0.0919 absorbance. Next, AAAAAATGTCTAGACTCGGACATTCGAAAA: 0.54 ± 0.0566 absorbance; AAAAAAGGCTCCGGCCCCCAATCGCAAAAA: 0.61 ± 0.0566 absorbance.

On to AAAAAATTCTTAGTTAGATTCACCTCAAAA, for which the binding signal is 0.575 ± 0.134 absorbance. Sequence AAAAAAGCCGTGGGTGATGGTCACAGAAAA had a binding signal of 0.56 ± 0.113 absorbance.

With AAAAAATACGTCTACGTGGTTGTCGTAAAA, the binding signal worked out at 0.72 ± 0.127 absorbance.
